Assay outcomes as filed in PubChem BioAssay.
The entries come from a sample that favours hits as a whole.
Methyltransferases – Primary Screen for Target Class Profiling of Small Molecule Inhibitors of Methyltransferases. purified enzyme, MTase-Glo SAH luminescence; active compounds read low. 3.9% of 25,000 active. calls only at 40 µM. AID 1745853, 2022; call rule not given here
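Each enzyme was assayed with SAM and its substrate. SAH formation detected by MTase-Glo luminescence; single-point 40 uM screen[…].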
Each line names hits and unclear results; the compound was inactive in the other large screens.

O=C1NC(=O)/C(=C/c2ccc(-c3ccc(F)cc3O)o2)S1	Methyltransferases active
COC(=O)c1ncn2c1C(=O)N(Cc1cccc(OC)c1OC)C(C)(C(=O)NC1CCCCC1)C2 (stereo not drawn)	none
CCOc1ccc(CNC(=O)c2cc3n(n2)CC(C)(C(=O)NC2CCCCC2)N(C)C3=O)cc1 (stereo not drawn)	none
O=C(CCCc1nnc2n3nc(-c4ccccc4)nc3c3ccccc3n12)NCCc1ccccc1	none
CC(C)CCNC(=O)CCc1nnc2n(Cc3ccccc3Cl)c(=O)c3ccccc3n12	none
COc1ccccc1CNC(=O)C1(C)Cn2nc(-c3ccccc3)cc2C(=O)N1Cc1ccc(F)cc1 (stereo not drawn)	none
COc1cc(C(O)C2COC(c3ccc(OC4OC(CO)C(O)C(O)C4O)c(OC)c3)C2CO)ccc1O (stereo not drawn)	none
O=C(CCc1nnc2n(Cc3ccc(F)cc3)c(=O)c3ccccc3n12)NCCC1=CCCCC1	none
CCOc1ccc(CNC(=O)CN(C)S(=O)(=O)c2ccc3[nH]c4c(c3c2)CCCC4)cc1OC	none
CCOc1ccccc1CN1C(=O)c2cc3occc3n2CC1(C)C(=O)NC1CCCCC1 (stereo not drawn)	none
NC1(C(=O)O)CCCCC1	none
N#Cc1cnc2cnc(NCc3cccnc3)cc2c1Nc1ccc(F)c(Cl)c1	Methyltransferases active
NCCOc1cc(C(=O)Nc2cc(OCCN)c3ccccc3n2)nc(C(=O)Nc2cc(OCCN)c3ccccc3n2)c1	Methyltransferases active
CC(C)OCCCn1c(=O)c2ccccc2n2c(CCC(=O)NC3CCCCC3)nnc12	none
O=C(CCCc1nnc2n3nc(-c4ccccc4)nc3c3ccccc3n12)N1CCN(C2CCCCC2)CC1	none
CN1CCN(C(=O)c2ccc3cc(CCNc4ncnc5ccc(C#N)cc45)ccc3c2)CC1	Methyltransferases active
COc1ccc(CNC(=O)C2(C)Cn3cnc(C(=O)NC4CCCCC4)c3C(=O)N2C2CC2)cc1 (stereo not drawn)	none
O=C(CCc1nnc2n(Cc3ccccc3Cl)c(=O)c3ccccc3n12)NCCN1CCOCC1	none
COc1cccc(CNC(=O)Cn2nc3n(CCC(C)C)c(=O)c4ccccc4n3c2=O)c1	none
CN1C(=O)c2cc(C(=O)NC3CCCCCC3)nn2CC1(C)C(=O)NCc1ccc(F)cc1 (stereo not drawn)	none
COc1ccccc1CNC(=O)C1(C)Cn2nc(-c3ccccc3)cc2C(=O)N1c1ccc(C)cc1 (stereo not drawn)	none
COc1cc(-c2cc(-c3cccc(O)c3)cnc2N)cc(OC)c1OC	none
Cc1noc2c(NCCCn3ccnc3)cc(-c3ccccn3)nc12	none
C=CCn1c(=O)c2ccc(C(=O)NC(C)C)cc2n2c(=O)n(CC(=O)N(C)c3ccccc3)nc12	none
N[C@@H](Cc1cc(I)c(Oc2cc(I)c(O)c(I)c2)c(I)c1)C(=O)O	Methyltransferases active
CCC1CCCCN1CCCNC(=O)CCn1ccc2cc(S(=O)(=O)N3CCCCC3)ccc21 (stereo not drawn)	none
COCCN1C(=O)c2c(NC(C)=O)c3cc(F)ccc3n2CC1(C)C(=O)NC1CCCC1 (stereo not drawn)	none
Cn1cc(-c2ccc(F)c(C(F)(F)F)c2)nc1C1CCN(c2ncnc3[nH]ncc23)CC1	Methyltransferases active
CCC(C)NC(=O)c1ccc2c(=O)n(C)c3nnc(SCC(=O)Nc4cccc(F)c4)n3c2c1 (stereo not drawn)	none
Cc1cccc(CNC(=O)C2(C)Cn3cnc(C(=O)NCc4ccccc4)c3C(=O)N2C2CC2)c1 (stereo not drawn)	none
CC1(C(=O)NCC2CCCO2)Cn2c(cc3ccccc32)C(=O)N1Cc1cccc(Cl)c1 (stereo not drawn)	none
CCC(C)N1C(=O)c2cc3sccc3n2CC1(C)C(=O)NC1CCCCCCC1 (stereo not drawn)	none
C[S+](CC[C@H](N)C(=O)[O-])C[C@H]1O[C@@H](n2cnc3c(N)ncnc32)[C@H](O)[C@@H]1O (stereo partly drawn)	none
O=C(Nc1cccc(Nc2cc(Nc3cccc(C(F)(F)F)c3)ncn2)c1)C1CC1	Methyltransferases active
COc1ccc(N2C(=O)CSc3c(c4ccccc4n3C)C2C(=O)NCCCOC(C)C)cc1 (stereo not drawn)	none
Cc1cccc(C2c3cccn3-c3sc4c(c3CN2C(=O)Nc2ccccc2F)CCCC4)c1 (stereo not drawn)	none
CCCCNc1ncc2c(-c3ccc(CN4CCN(C)CC4)cc3)cn(C3CCC(O)CC3)c2n1 (stereo not drawn)	none
C/C=C(/C)C(=O)O[C@H]1C=C(CO)C(=O)[C@H](OC(=O)/C(C)=C/CO)[C@H]1C(C)C	Methyltransferases active
Nc1nccc(Oc2ccc(NC(=O)c3c[nH]cc(-c4ccc(F)cc4)c3=O)cc2F)c1Cl	Methyltransferases active
CCC(C)NC(=O)CCn1ccc2cc(S(=O)(=O)N3CCCCC3)ccc21 (stereo not drawn)	none
COc1ccc(NC(=O)N2CCn3cccc3C2C)cc1OC (stereo not drawn)	none
Cc1ccc(CN2CC[C@H](c3nc4ccc(C)cc4[nH]3)C2)cc1	none
